# Bioassay records (PubChem)
# CSC inhib: blocks cancer stem cells; AID 2717; inhibition, % at 7.5 µM; hit rate 1.1% among 300,000; cancer stem cell-like cells viability, luminescence; in the data active means inhibition above about 75%; tested in HMLE shEcad cells
# MPTP inh: blocks calcium-induced mitochondrial swelling | inhibition, % at 10 µM | hit rate 1.4% among 360,000 | AID 602449 | isolated mouse mitochondria, Ca2+ swelling absorbance, 30 min;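 active means inhibition of 50% or more, scaled per plate between neutral and stimulator controls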;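 further: 0% = DMSO wells given calcium and 100% = 1 mM EGTA wells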
# SKKanGAS inh: blocks kanamycin growth of S. pyogenes SKKanGAS strain. BacTiter-Glo, 6 h. inhibition, % at 7.5 µM. hit rate 1.3% among 300,000. AID 1662;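 active means mean replicate score, as percent of positive control median, at least 50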;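 further: strain carries kanamycin resistance gene driven by streptokinase promoter and grows in 40 µg/ml kanamycin; loss of luminescence reflects streptokinase promoter inhibition or plain growth inhibition; 0% = median of DMSO wells and 100% = positive control at its reference dose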
# NR3A LBD binder: NR3A (human) ligand-binding domain modulation | AID 1259313 | hit rate 2.5% among 340,000 | NR3A LBD differential scanning fluorimetry, Tm shift; 0% = protein alone, 100% = glycine-bound protein | Tm shift relative to glycine control, % at 25 µM;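 active means melting temperature shift of at least 10% of the positive control shift, at one fixed dose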
# Beta cell apopt: blocks beta cell apoptosis. hit rate 0.8% among 300,000. INS-1E cytokine-induced death, ATP luminescence, 48 h; percent of positive-control rescue, neutral wells zero. protection from apoptosis, % (test concentration not listed);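 active means Every replicate reaches about 75%, or at least half do and their mean reaches it too, limit read from the data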;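 further: 0% = cytokine-treated negative control wells and 100% = positive control rescue; higher means more ATP so stronger rescue from cytokine killing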
# Mdm2-MdmX inh: inhibitors of human Mdm2/MdmX interaction; O15151+Q00987; SaOS-2 split-luciferase Mdm2/MdmX complementation, luminescence; inhibition, % at 8 µM; hit rate 3% among 330,000;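 active means inhibition of at least 50% at 8 µM in the primary screen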
# Target sequence (O15151 whole entry, looked up): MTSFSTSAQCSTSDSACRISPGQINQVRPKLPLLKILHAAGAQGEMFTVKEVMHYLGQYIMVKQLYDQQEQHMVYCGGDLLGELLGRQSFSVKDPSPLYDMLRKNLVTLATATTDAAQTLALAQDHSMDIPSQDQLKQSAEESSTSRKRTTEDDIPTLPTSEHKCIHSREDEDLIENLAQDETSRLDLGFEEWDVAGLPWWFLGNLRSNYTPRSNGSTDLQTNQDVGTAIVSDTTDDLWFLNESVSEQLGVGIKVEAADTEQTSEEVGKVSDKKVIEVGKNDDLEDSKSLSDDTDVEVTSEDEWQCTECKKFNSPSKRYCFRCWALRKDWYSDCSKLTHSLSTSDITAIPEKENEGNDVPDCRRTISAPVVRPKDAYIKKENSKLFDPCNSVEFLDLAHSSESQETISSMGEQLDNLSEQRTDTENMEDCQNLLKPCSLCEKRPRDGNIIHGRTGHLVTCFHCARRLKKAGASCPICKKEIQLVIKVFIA
# Target sequence (Q00987 whole entry, looked up): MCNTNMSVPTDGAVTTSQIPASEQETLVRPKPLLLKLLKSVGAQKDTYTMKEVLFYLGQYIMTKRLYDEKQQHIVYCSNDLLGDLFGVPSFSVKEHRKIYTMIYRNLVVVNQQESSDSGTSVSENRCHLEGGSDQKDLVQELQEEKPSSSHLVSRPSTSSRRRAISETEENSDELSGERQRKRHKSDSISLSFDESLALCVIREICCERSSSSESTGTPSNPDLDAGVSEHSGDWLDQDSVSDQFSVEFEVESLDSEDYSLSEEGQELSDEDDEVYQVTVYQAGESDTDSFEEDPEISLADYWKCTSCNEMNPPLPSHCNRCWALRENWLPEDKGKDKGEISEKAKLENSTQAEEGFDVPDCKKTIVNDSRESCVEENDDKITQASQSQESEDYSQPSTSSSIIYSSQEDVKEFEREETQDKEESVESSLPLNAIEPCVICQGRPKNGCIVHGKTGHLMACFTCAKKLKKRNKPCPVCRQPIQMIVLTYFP
# Mdm2-MdmX conf: confirmation of human Mdm2/MdmX interaction inhibitors. shares compounds with Mdm2-MdmX inh. Mdm2-MdmX binding, luminescent assay. inhibition, % at 8 µM. hit rate 55% among 10,000; in the data active means inhibition above about 40%
# FLuc counter: counter-screen for Mdm2/MdmX inhibitors: full-length luciferase; shares compounds with Mdm2-MdmX inh; SaOS-2 full-length luciferase counterscreen, luminescence; inhibition, % at 8 µM; hit rate 77% among 6,200; AID 504607;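 active means mean inhibition at 8 µM reaching about 37%, which flags the compound as non-specific, limit read from the data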;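 further: p53-null SaOS-2 cells with luciferase driven by a doxycycline-inducible promoter; compound on cells about two nights before reading with doxycycline added after day one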
# * marks the source's active call; other numbers are inactive results; ? = inconclusive; . = not tested or not shown. In the library only some 6.9% were active in any assay of this set; here they are far more common.
SMILES,CSC inhib,MPTP inh,SKKanGAS inh,NR3A LBD binder,Beta cell apopt,Mdm2-MdmX inh,Mdm2-MdmX conf,FLuc counter
CCCCCCCCN1C(=O)[C@H](CC(=O)NCC23CC4CC(CC(C4)C2)C3)C[C@@]2(C(=O)OCC)CCC=C12,.,1,.,.,.,.,.,.
O=C(Nc1ccccc1)c1cccnc1NCCc1ccccc1,10,3,-4,-7,-17,33,.,.
O=C(Nc1ccccc1C(=O)NC1CCCCC1)c1ccccc1,36,-2,-4,-4,-1,11,.,.
O=C1CSC(=S)N1Cc1ccccc1,.,0,.,.,.,.,.,.
CC1(C)CC(=O)C2=C(C1)N1C(=C(C#N)C2c2ccc(Cl)cc2)N=C(N)c2ccccc21 (stereo not given),23,1,24,-8,-4,56*,0,.
CN(C)CCCNC(=O)C[C@H]1C[C@H](C(=O)N2CCCCC2)[C@@]2(CCc3ccccc3)c3[nH]c4cc(-c5ccco5)ccc4c3CCN2C1=O,.,0,.,0,.,59*,53*,45*
C=CCSc1nc2ccccc2n1C(=O)/C=C/c1cc(OC)c(OC)c(OC)c1,.,-1,-1,5,-7,100*,95*,3
CC(C)(C)n1nnnc1C(c1ccc(C(F)(F)F)cc1)N(Cc1ccc(F)cc1)Cc1ccco1 (stereo not given),-9,6,-2,-1,107*,90*,27,.
CCS(=O)(=O)c1nc(S(=O)(=O)c2ccc(C)cc2)c(NCCCN(C)C)s1,-10,0,-5,-2,-5,2,.,.
CCC/C(C)=N/NC(=O)c1ccccc1O,-14,0,-2,-2,-2,14,.,.
C=CCOc1ccc(C(=O)Nc2ccccc2C(=O)NCc2cccnc2)cc1,-3,-1,0,-2,0,58*,55*,61*
Cn1c(=O)[nH]c(=O)c2c1nc(N/N=C/c1cccnc1)n2Cc1ccc(Cl)cc1,-2,1,6,0,-2,62*,17,.
O=C1C2C(c3ccccc3)CC=CC2[C@H](c2ccc(C(F)(F)F)cc2)N1Cc1ccccc1 (stereo not given in full),?,-1,25,4,21,79*,43*,63*
O=C(N/N=C/c1ccco1)c1cccc(S(=O)(=O)Nc2ccccc2Cl)c1,-5,-6,5,-2,-8,-31,.,.
Cn1c(=O)n(C)c2cc(NC(=O)CSc3nnc(-c4ccccc4O)n3-c3ccccc3)ccc21,-7,3,0,1,-2,58*,19,.
O=C(NCCc1ccc(Cl)cc1)Nc1ccc(F)cc1,-4,1,-14,4,-4,5,.,.
C=CCOc1c(Br)cc(/C=N/NC(=O)Cc2ccc(C(F)(F)F)cc2[N+](=O)[O-])cc1OC,-12,1,1,2,6,57*,6,.
CCn1ncc(CN2CCCC(C(=O)Nc3cccc(-c4cc5ccccc5[nH]4)c3)C2)c1C (stereo not given),20,0,-1,-19,-2,59*,12,.
CC[C@@]12C(=O)N(c3cccc(Cl)c3)C(=O)N1[C@H](c1ccc(Br)cc1)[C@@H]1C(=O)N(C(C)(C)C)C(=O)[C@@H]12,17,0,5,-5,3,13,.,.
Cc1ccc(NC(=O)c2cc(C)nc3ccccc23)cc1,0,0,-1,3,0,10,.,.
Cc1ccc(-c2nnn(CC(=O)N(CC(=O)NC3CCCC3)c3ccc(F)c(Cl)c3)n2)o1,.,1,8,-2,9,60*,15,.
O=C(c1ccc(NS(=O)(=O)c2cccs2)cc1)N1CCCCC1,-5,4,-18,3,1,26,.,.
CCOc1cc(S(=O)(=O)NCCc2ccc(OC)c(OC)c2)c(OCC)cc1-n1cnnn1,-18,0,0,2,1,-2,.,.
CCOC(=O)CSc1nc2cc(C(=O)NCc3ccco3)ccc2c(=O)n1C1CCCCC1,-11,0,-15,-6,-5,-37,.,.
C/C(=N\N=C(/N)SC1CC(=O)N(c2ccccc2)C1=O)c1cccs1 (stereo not given),12,0,2,-2,-3,22,.,.
